TLR4 MyD88 comp: inhibitors of human TLR4-MyD88 binding; O00206+Q99836; 200,000 compounds, 0.18% hits; HeLa CL3-4 TLR4/MyD88 BLA complementation, FRET ratio; inhibition, % at 8.4 µM; in the data active = inhibition above about 25%;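 note: 0% = vehicle and 100% = reference inhibitor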
ABHD5 PLIN5 PPI: inhibitors of human ABHD5-perilipin-5 interaction; Q00G26+Q8WTS1; Split G. princeps luciferase complementation, luminescence, 4 h; inhibition, % at 4 µM; 360,000 compounds, 0.78% hits; AID 602281;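 active = inhibition above the mean inhibition across every tested compound plus 3 SD, cut at about 22% in these data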;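 note: 0% = DMSO only wells and the 100% control is not disclosed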
TLR9-MyD88 inh: blocks human TLR9 binding to MyD88 | inhibition, % at 4.98 µM | CHO BLA complementation TLR9-MyD88, CCF4 FRET ratio | AID 504734 | Q9NR96+Q99836 | 340,000 compounds, 0.21% hits;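 active = inhibition above the mean over all tested compounds plus 3 SD, cut at about 21% in these data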;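 note: 0% = DMSO only wells and 100% = clavulanate BLA inhibitor control wells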
B2AR ag: human beta-2 adrenergic receptor agonism by FAP | P07550 | Am2.2-beta2AR cells, FAP receptor internalization, flow cytometry | response, % (test concentration not listed) | 340,000 compounds, 0.43% hits;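 active = response above a set limit, near 3 SD of response in nonfluorescent compounds, cut at about 42% in these data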
Target sequence (P07550 whole entry, looked up): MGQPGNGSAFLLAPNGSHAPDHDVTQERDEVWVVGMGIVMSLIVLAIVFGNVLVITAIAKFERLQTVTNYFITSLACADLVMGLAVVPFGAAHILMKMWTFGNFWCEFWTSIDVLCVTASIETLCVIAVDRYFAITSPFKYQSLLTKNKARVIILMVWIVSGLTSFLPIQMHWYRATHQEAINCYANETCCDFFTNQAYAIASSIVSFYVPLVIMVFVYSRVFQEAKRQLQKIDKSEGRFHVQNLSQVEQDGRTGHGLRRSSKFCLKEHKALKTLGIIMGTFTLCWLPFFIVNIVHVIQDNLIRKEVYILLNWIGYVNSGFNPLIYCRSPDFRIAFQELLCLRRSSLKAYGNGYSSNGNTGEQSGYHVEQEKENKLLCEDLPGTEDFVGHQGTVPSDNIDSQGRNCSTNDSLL
NTR1 ag: agonists of human neurotensin receptor NTR1 | NTR1-U2OS beta-arrestin-GFP spot imaging, agonist mode | AID 493036 | activation, % at 20 µM | 330,000 compounds, 0.17% hits;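 active = activation at or above 40% of the spot to cytoplasm intensity ratio, with at least 20 cells analyzed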;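 note: 0% = DMSO without peptide and 100% = 100 nM NTR1 peptide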
NOD2-RIPK2 inh: inhibitors of human NOD2-RIPK2 interaction | O43353 | CHO BLA complementation NOD2-RIPK2, CCF4 ratio | 360,000 compounds, 0.38% hits | inhibition, % at 4.98 µM; in the data active = inhibition above about 21%;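 note: 0% = vehicle only and 100% = reference blocker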
ABHD5-PLIN5 conf: confirmation of human ABHD5-PLIN5 interaction inhibitors; biochemical ABHD5-PLIN5 interaction, luminescence; 2,200 compounds, 67% hits; shares compounds with ABHD5 PLIN5 PPI; inhibition, % at 4 µM; AID 651612; in the data active = inhibition above about 23%;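 note: 0% = DMSO vehicle wells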
HNF4 counter: counter-screen for ABHD5-PLIN5 inhibitors: HNF4 split-luciferase; HNF4 dimerization, luminescence, biochemical; shares compounds with ABHD5 PLIN5 PPI; inhibition, % at 4 µM; 2,200 compounds, 77% hits;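 active = mean inhibition across replicate wells exceeding the computed hit threshold, cut at about 13% in these data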;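 note: light from luciferase halves that rejoin when HNF4 fusion proteins dimerize; 0% = DMSO only wells and the 100% control is not given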
* hit, by the source's call. An excerpt weighted towards active compounds, which were near 1.5% of everything screened.

How did COc1ccc(-c2cccc(N3CCN(c4ccccn4)CC3)n2)cc1OC do in these assays?
ABHD5 PLIN5 PPI: 0; NOD2-RIPK2 inh: -1

Results for CCC(CC)C(C(=O)NCc1ccccc1)N1CCN(C(=O)C2CCCO2)CC1 (centres undefined) ?
ABHD5 PLIN5 PPI: -6; NOD2-RIPK2 inh: -6

How did CCCCn1nnnc1C1(C)CCC(=O)N1CCCn1ccnc1 (centres undefined) do in these assays?
ABHD5 PLIN5 PPI: 59*; NOD2-RIPK2 inh: -8; ABHD5-PLIN5 conf: 47*; HNF4 counter: 46*

How did CCC(c1nnnn1Cc1ccco1)N(Cc1cc2cc(C)cc(C)c2[nH]c1=O)CC1CCCO1 (centres undefined) do in these assays?
TLR4 MyD88 comp: -6; ABHD5 PLIN5 PPI: 28*; TLR9-MyD88 inh: 1; B2AR ag: -1; NTR1 ag: 0; NOD2-RIPK2 inh: -3; ABHD5-PLIN5 conf: 10; HNF4 counter: 10

Results for CC(C)C(C)NC(=O)CSc1nc2scc(-c3ccco3)c2c(=O)n1-c1ccccc1 (centres undefined) ?
TLR4 MyD88 comp: 1; ABHD5 PLIN5 PPI: 38*; TLR9-MyD88 inh: -1; B2AR ag: -4; NTR1 ag: 2; NOD2-RIPK2 inh: -3; ABHD5-PLIN5 conf: 8; HNF4 counter: 15*

What do the screens show for `COc1ccccc1/C=N/Nc1nc(C)cc(C)n1`?
ABHD5 PLIN5 PPI: 7; TLR9-MyD88 inh: -10; B2AR ag: -4; NTR1 ag: 0; NOD2-RIPK2 inh: -9

How did NC(Cc1ccc(Cl)cc1)c1csc(NC(=O)Nc2ccccc2-c2ccccc2)n1 (centres undefined) do in these assays?
ABHD5 PLIN5 PPI: 0; NOD2-RIPK2 inh: -2

How did CN(C)CCCN(C(=O)/C=C/c1cccs1)c1nc2ccc(F)cc2s1 do in these assays?
TLR4 MyD88 comp: -5; ABHD5 PLIN5 PPI: 39*; TLR9-MyD88 inh: -1; B2AR ag: 27; NTR1 ag: -1; NOD2-RIPK2 inh: 10; ABHD5-PLIN5 conf: 20; HNF4 counter: 24*

What do the screens show for `O=C(NCc1ccccc1)C(c1cc2ccccc2o1)n1c(=O)c(-c2ccco2)nc2ccccc21` (centres undefined)?
ABHD5 PLIN5 PPI: 91*; NOD2-RIPK2 inh: -8; ABHD5-PLIN5 conf: 62*; HNF4 counter: 15*

How did COc1cc(C=CC(=O)c2ccccc2)cc(OC)c1OC do in these assays?
ABHD5 PLIN5 PPI: 48*; NOD2-RIPK2 inh: -23; ABHD5-PLIN5 conf: 68*; HNF4 counter: 50*

What do the screens show for `O=C(O)c1cc(-c2ccc(-c3ccc(F)cc3)o2)nc2ccccc12`?
ABHD5 PLIN5 PPI: 31*; TLR9-MyD88 inh: 9; B2AR ag: 8; NTR1 ag: -1; NOD2-RIPK2 inh: -5; ABHD5-PLIN5 conf: 20; HNF4 counter: 61*

Results for Cc1cc2c(cc1S(=O)(=O)N(C)c1ccccc1)n(C)c(=O)n2C ?
ABHD5 PLIN5 PPI: 0; TLR9-MyD88 inh: 4; B2AR ag: 0; NTR1 ag: 0; NOD2-RIPK2 inh: -11

How did CCN(C(=O)COC(=O)/C(=C/c1ccccc1)n1nnnc1C)C1CCCCC1 do in these assays?
ABHD5 PLIN5 PPI: 34*; TLR9-MyD88 inh: -1; B2AR ag: 22; NTR1 ag: 3; NOD2-RIPK2 inh: 9; ABHD5-PLIN5 conf: 52*; HNF4 counter: 36*

What do the screens show for `CC(C)(C)NC(=O)C1C(c2ccc(C(F)(F)F)cc2)=Nc2ccccc2N1C(=O)c1cccc2ccccc12` (centres undefined)?
ABHD5 PLIN5 PPI: -12; NOD2-RIPK2 inh: -4

What do the screens show for `O=C(/C=C/c1ccc(Br)cc1)c1ccc(NC(=O)c2ccco2)cc1`?
TLR4 MyD88 comp: 4; ABHD5 PLIN5 PPI: 29*; TLR9-MyD88 inh: -7; B2AR ag: -9; NTR1 ag: 3; NOD2-RIPK2 inh: 2; ABHD5-PLIN5 conf: 61*; HNF4 counter: 46*
